From PubChem BioAssay
Calls of active or inactive are those of the source.

Experiments:
[1] = test system: PRMT1 (protein arginine N-methyltransferase 1); test: small molecules binding arginine methyltransferase PRMT1 – biochemical, small-molecule microarray, 635 nm fluorescence, primary screen (AID 1088); conditions: higher = more signal;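 also: binding of Prmt1 protein to compounds spotted on small-molecule microarray slides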
[2] = growth effects on S. cerevisiae YJM789 – YJM789 clinical isolate, OD600, 24 h, basal, primary screen (AID 1089); conditions: higher = more signal, called active from +8 up or from −8 down;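 also: growth of clinical yeast isolate S. cerevisiae YJM 789 seeded 1000 cells per well; test concentration not given here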
[3] = S. pombe growth modifiers, basal conditions – strain 972, OD600, 24 h, no modulator, primary screen (AID 1090);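 also: basal condition with compound alone and no growth modifier present; test concentration not given here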; conditions: S. pombe 972 growth, higher = more signal, called active from +8 up or from −8 down
[4] = budding yeast growth modifiers under rapamycin – strain BY4716, OD600, 96 h, primary screen (AID 1091); also: test concentration not given here; conditions: S. cerevisiae BY4716 + rapamycin, higher = more signal, called active from +8 up or from −8 down
[5] = target: Torsin-1A-interacting protein 2 (Homo sapiens) (UniProt Q8NFQ8); test: small molecules binding lysate-expressed LULL1 – cell lysate, human LULL1 lysate, 635/667 nm fluorescence, primary screen (AID 1092); conditions: small-molecule microarray, hLULL1 lysate binding, 635 nm fluorescence; higher = more signal;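 also: probe is lysate of COS7 cells overexpressing human LULL1; score merges per-feature 667 nm fluorescence with signal-to-noise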
[6] = optical density change of DRC41 E. coli – strain DRC41, OD650, 24 h, E. coli filamentation project, primary screen (AID 1093);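 also: MC1000 strain lacking acrAB efflux and sulA so SOS filamentation is blocked; test concentration not given here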; conditions: E. coli DRC41 growth, higher = more signal, called active from +8 up or from −8 down
[7] = probe aLefty2 binding to arrayed compounds – biochemical, biotinylated probe, 635/667 nm fluorescence, primary screen (AID 1094); conditions: small-molecule microarray, higher = more signal;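 also: score merges spot fluorescence near 667 nm with spot signal-to-noise ratio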
[8] = test system: Noggin (protein binding on small-molecule microarray); test: small molecules binding Noggin protein – biochemical, 635/667 nm fluorescence, primary screen (AID 1095); conditions: 635 nm fluorescence, higher = more signal;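 also: score merges 667 nm feature fluorescence with signal to noise over triplicate slides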
[9] = target: Neurogenic locus notch homolog protein 3 (Homo sapiens) (UniProt Q9UM47); test: small molecules binding NOTCH3 protein – biochemical, 635/667 nm fluorescence, primary screen (AID 1096); conditions: small-molecule microarray, 635 nm fluorescence, higher = more signal
[10] = probe aEGFR binding to arrayed compounds – biochemical, biotinylated probe, 635/667 nm fluorescence, primary screen (AID 1097); conditions: small-molecule microarray, higher = more signal;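 also: probe is a biotinylated anti-EGFR antibody binding compounds printed on slides; score combines fluorescence near 667 nm and signal to noise of each spot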
[11] = test system: Plasmodium falciparum Sir2 (PF13_0152, Sir2A); test: Plasmodium falciparum Sir2A binding compounds – biochemical, small-molecule microarray, 635 nm fluorescence, primary screen (AID 1098); conditions: fluorescence 635 nm, higher = more signal;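 also: score merges spot fluorescence intensity with its signal-to-noise ratio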
[12] = probe aDKK1 binding to arrayed compounds – biochemical, biotinylated probe, 635/667 nm fluorescence, primary screen (AID 1099); conditions: small-molecule microarray, higher = more signal;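 also: score merges 667nm spot fluorescence with signal to noise across triplicate slides; reference of the scale not given here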
[13] = probe aCHRDL2 binding to arrayed compounds – biochemical, biotinylated probe, 635/667 nm fluorescence, primary screen (AID 1100); conditions: small-molecule microarray, higher = more signal
[14] = change in splice reporter luminescence, either direction, cell-based, HEK293, spliceosome inhibition project, primary screen (AID 1101); conditions: HEK293 splicing luciferase reporter, 24 h, higher = more signal, called active from +8 up or from −8 down;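 also: HEK293 cells carrying a splicing-competent luciferase reporter gene; test concentration not given here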
[15] = target: Fibroblast growth factor 10 (Homo sapiens) (UniProt O15520); test: compounds binding fibroblast growth factor 10 – biochemical, small-molecule microarray, 635 nm fluorescence, primary screen (AID 1102); conditions: FGF10 binding, fluorescence 635 nm, higher = more signal
[16] = test system: glycogen synthase kinase-3 (GSK3A per assay name; protocol says GSK3B); test: compounds binding glycogen synthase kinase-3 – biochemical, small-molecule microarray, 635 nm fluorescence, GSK3A, primary screen (AID 1103); conditions: fluorescence 635 nm, higher = more signal; also: the record names both GSK3A and GSK3B
[17] = target: Epidermal growth factor receptor (Homo sapiens) (UniProt P00533); test: compounds binding epidermal growth factor receptor – biochemical, small-molecule microarray, 635 nm fluorescence, primary screen (AID 1104); conditions: EGFR binding, higher = more signal;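 also: score merges 667 nm emission intensity with spot signal to noise over triplicate slides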
[18] = target: Follistatin-related protein 3 (Homo sapiens) (UniProt O95633); test: compounds binding follistatin-related protein 3 – biochemical, small-molecule microarray, 635 nm fluorescence, primary screen (AID 1105); conditions: FSTL3 binding, higher = more signal;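 also: score merges emission near 667 nm and signal to noise per printed spot across three slides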
[19] = target: Dickkopf-related protein 1 (Homo sapiens) (UniProt O94907); test: small molecules binding DKK1 protein – biochemical, small-molecule microarray, 635 nm fluorescence scan, primary screen (AID 1106); conditions: higher = more signal;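 also: score merges emission near 667 nm with signal to noise over three replicate slides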
[20] = test system: Inhibin beta A chain (activin A); test: small molecules binding activin A – biochemical, small-molecule microarray, 635 nm fluorescence scan, primary screen (AID 1107); conditions: INHBA, higher = more signal;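 also: mouse activin A protein probed at 4.33 µg/mL on printed slides; score merges bound-protein fluorescence near 667 nm with spot signal-to-noise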

Torsin-1A-interacting protein 2 (Homo sapiens), sequence (Q8NFQ8 whole entry, looked up): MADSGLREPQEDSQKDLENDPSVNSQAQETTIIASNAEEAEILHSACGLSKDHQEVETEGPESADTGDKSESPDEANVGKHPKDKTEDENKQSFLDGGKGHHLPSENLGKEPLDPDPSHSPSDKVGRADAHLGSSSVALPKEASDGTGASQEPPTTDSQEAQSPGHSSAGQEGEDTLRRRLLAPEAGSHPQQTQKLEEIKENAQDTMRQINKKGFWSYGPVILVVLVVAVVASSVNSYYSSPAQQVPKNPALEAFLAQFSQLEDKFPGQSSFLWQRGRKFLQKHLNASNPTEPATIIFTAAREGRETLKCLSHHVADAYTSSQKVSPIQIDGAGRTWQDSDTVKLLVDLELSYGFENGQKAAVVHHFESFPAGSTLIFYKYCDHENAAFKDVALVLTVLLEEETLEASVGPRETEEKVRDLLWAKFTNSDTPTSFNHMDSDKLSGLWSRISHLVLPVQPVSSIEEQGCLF
Epidermal growth factor receptor (Homo sapiens), sequence (P00533 whole entry, looked up): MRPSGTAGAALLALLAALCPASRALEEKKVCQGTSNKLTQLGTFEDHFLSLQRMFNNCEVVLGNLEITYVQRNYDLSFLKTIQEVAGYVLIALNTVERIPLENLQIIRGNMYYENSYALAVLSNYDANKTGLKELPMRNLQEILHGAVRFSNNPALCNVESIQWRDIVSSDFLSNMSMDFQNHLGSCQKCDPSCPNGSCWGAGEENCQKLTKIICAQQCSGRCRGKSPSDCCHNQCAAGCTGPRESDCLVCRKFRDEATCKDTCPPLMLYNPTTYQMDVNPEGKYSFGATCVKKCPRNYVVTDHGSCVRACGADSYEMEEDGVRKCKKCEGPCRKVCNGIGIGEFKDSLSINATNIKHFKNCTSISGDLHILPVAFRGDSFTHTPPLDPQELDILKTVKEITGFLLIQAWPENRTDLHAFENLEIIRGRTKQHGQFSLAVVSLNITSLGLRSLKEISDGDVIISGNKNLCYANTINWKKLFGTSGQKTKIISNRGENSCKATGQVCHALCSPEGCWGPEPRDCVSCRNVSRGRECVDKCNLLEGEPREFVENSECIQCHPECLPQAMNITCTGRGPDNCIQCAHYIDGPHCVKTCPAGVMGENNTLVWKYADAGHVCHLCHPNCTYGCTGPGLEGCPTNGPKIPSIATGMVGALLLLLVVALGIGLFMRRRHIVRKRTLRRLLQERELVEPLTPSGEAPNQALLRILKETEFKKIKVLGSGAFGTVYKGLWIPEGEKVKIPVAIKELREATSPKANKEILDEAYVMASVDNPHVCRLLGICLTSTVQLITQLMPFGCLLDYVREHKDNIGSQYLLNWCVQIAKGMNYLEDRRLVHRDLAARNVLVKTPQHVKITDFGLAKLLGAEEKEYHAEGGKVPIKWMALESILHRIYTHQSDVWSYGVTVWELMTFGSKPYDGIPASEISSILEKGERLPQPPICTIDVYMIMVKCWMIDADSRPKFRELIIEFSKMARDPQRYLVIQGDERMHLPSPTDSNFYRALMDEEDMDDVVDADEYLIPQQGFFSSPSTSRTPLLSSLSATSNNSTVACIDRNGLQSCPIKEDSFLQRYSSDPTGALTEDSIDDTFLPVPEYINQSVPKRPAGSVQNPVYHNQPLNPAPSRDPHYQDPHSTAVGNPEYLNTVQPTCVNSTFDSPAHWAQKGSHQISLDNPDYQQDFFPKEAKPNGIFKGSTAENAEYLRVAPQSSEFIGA
Fibroblast growth factor 10 (Homo sapiens), sequence (O15520 whole entry, looked up): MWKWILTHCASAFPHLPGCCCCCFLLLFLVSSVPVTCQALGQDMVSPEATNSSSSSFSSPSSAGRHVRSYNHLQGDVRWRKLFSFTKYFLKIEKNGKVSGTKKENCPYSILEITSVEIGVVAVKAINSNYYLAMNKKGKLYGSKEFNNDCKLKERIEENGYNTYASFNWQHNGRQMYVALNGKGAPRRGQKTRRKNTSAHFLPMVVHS
Follistatin-related protein 3 (Homo sapiens), sequence (O95633 whole entry, looked up): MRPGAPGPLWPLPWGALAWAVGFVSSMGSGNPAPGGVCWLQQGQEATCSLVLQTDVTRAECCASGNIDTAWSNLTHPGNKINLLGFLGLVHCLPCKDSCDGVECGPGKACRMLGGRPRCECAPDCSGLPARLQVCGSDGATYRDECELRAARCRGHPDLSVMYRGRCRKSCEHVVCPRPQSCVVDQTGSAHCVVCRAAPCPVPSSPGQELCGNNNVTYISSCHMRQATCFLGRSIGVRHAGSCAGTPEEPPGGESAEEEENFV
Dickkopf-related protein 1 (Homo sapiens), sequence (O94907 whole entry, looked up): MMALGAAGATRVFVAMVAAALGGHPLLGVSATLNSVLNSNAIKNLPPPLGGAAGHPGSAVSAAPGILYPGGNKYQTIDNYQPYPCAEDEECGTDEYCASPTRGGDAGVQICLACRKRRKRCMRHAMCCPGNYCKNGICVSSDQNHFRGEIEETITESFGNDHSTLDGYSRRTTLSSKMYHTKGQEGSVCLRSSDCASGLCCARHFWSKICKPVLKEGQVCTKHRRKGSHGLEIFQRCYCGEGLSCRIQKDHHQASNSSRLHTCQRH
Neurogenic locus notch homolog protein 3 (Homo sapiens), sequence (Q9UM47 whole entry, looked up): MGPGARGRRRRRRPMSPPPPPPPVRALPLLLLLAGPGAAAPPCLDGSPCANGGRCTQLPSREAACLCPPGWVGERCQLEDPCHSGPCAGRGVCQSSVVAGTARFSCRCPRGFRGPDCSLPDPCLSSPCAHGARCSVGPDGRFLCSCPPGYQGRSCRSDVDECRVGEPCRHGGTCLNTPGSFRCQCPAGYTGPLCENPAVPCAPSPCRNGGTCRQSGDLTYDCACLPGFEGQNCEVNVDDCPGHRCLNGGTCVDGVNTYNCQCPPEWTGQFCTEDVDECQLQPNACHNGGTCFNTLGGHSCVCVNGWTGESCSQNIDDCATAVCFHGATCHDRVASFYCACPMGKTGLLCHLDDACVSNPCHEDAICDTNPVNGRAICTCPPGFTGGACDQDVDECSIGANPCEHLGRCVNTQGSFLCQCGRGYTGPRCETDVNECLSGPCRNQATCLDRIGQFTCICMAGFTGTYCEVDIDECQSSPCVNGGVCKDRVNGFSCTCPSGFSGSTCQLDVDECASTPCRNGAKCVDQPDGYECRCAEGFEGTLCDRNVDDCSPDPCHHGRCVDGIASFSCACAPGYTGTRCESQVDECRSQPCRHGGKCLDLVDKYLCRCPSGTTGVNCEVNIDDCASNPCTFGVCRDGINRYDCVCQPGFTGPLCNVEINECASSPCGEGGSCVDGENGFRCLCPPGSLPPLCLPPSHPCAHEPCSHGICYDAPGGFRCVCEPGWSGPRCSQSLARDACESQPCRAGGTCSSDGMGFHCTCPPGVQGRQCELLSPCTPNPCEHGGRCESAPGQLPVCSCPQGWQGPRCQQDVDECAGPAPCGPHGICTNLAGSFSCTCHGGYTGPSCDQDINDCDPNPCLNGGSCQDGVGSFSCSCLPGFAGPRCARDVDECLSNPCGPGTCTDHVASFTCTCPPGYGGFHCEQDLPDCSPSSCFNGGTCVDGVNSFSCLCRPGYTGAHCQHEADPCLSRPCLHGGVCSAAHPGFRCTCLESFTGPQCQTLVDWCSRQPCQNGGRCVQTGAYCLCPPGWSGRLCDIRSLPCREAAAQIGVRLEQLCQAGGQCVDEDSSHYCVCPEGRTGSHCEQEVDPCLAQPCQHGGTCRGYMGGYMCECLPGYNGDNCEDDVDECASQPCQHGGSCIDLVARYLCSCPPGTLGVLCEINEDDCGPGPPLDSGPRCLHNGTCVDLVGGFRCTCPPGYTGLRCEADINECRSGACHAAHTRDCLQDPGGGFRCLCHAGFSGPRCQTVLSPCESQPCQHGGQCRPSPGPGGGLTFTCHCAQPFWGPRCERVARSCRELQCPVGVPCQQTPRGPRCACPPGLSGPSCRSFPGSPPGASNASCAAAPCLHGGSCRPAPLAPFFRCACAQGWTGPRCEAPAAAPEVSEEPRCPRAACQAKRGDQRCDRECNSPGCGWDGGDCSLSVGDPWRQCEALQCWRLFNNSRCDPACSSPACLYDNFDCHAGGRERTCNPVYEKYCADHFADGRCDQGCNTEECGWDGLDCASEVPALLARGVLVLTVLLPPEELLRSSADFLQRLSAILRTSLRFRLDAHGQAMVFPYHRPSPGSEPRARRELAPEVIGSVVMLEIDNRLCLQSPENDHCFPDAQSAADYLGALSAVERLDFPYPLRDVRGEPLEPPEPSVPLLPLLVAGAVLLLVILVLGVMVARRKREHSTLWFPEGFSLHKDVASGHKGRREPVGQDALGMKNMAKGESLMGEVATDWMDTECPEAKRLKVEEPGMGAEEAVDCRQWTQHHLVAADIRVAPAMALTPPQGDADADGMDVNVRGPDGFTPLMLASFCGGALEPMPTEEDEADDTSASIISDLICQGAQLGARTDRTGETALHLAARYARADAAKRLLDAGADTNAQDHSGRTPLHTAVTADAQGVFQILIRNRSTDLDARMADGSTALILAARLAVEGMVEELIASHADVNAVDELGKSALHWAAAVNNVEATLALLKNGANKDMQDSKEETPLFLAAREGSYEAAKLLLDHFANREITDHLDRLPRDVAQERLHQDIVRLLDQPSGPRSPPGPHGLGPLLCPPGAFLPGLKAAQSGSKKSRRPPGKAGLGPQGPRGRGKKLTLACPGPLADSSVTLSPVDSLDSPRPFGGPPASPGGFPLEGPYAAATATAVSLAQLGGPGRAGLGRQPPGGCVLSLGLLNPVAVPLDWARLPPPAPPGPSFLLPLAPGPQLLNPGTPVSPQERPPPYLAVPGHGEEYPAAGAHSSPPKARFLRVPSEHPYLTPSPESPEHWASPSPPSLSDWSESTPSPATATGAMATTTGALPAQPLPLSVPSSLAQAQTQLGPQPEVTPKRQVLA

Compound | composite z-score [1] | z-score [2] | z-score [3] | z-score [4] | composite z-score [5] | z-score [6] | composite z-score [7] | composite z-score [8] | composite z-score [9] | composite z-score [10] | composite z-score [11] | composite z-score [12] | composite z-score [13] | z-score [14] | composite z-score [15] | composite z-score [16] | composite z-score [17] | composite z-score [18] | composite z-score [19] | composite z-score [20]
NC(=O)N1C(=O)C2C(C1=O)C1C=C(CCCO)C2C(C2CC2)N1Cc1cccc(OC(F)(F)F)c1 (stereo not given) | 0.639 | -0.897 (inactive) | -0.497 (inactive) | -1.47 (inactive) | 2.63 | -0.284 (inactive) | -0.249 | -0.0319 | -0.538 | -0.184 | 1.59 | -0.306 | -0.345 | 0.0948 (inactive) | 0.075 | -0.186 | -0.595 | -0.494 | -0.0361 | 0.561
COC(=O)[C@@]1(Cc2ccc(F)cc2)[C@H]2c3cc(C(=O)N4CCCC4)n(CC4CC4)c3C[C@H]2CN1C(=O)c1ccccc1 | 0.649 | -0.223 (inactive) | 0.64 (inactive) | 0.125 (inactive) | 3.32 | -0.475 (inactive) | 0.329 | 0.577 | 1.1 | 0.358 | 1.4 | 1.15 | 1.3 | -0.761 (inactive) | 0.692 | 0.621 | 0.915 | 0.466 | 0.0587 | 0.789
CC1(C)C(=O)C(c2ccccc2)=C2CN3C(=O)N(CCc4ccccc4)C(=O)C3(Cc3ccc(F)cc3)C=C21 (stereo not given) | -0.203 | 0.54 (inactive) | 0.921 (inactive) | 6.84 (inactive) | 2.52 | -2 (inactive) | 0.428 | -0.459 | 0.337 | 0.133 | 0.251 | 1.19 | 1.24 | -0.274 (inactive) | -0.236 | -0.556 | -0.554 | -0.0423 | -1.11 | 0.958
COc1ccc(C(O)C2C=CC3C(=O)N(c4ccccc4)C(=O)C3N2Nc2ccccc2F)cc1 (stereo not given) | 1.1 | -0.228 (inactive) | 0.575 (inactive) | -0.246 (inactive) | 3.46 | 0.0902 (inactive) | 0.183 | 0.164 | 0.842 | -0.0678 | 1.47 | 0.447 | 1 | 0.747 (inactive) | 0.111 | 0.102 | -0.296 | 0.0817 | -0.81 | 0.685
CCCC=C(CCC)[C@@H](NS(=O)(=O)c1cccc2cccnc12)c1ccc(-c2ccccc2)cc1 | 1.55 | -0.221 (inactive) | 0.114 (inactive) | 0.638 (inactive) | 3.61 | -0.701 (inactive) | 0.104 | 1.07 | 1.06 | 0.06 | 0.757 | 0.939 | 0.75 | -0.301 (inactive) | 1 | 1.32 | 0.355 | 0.909 | -0.345 | -0.278
